The source made the active and inactive calls. How the source made its calls: active means hit-call score of the fitted dose curve at least 0.9, where 1 is the maximum; inactive means score below 0.9.
These compounds were tested on Basic fibroblast growth factor (bFGF), FGF2 (gene 2247) (assay: BSK_MyoF_bFGF: BioMAP Diversity Plus: MyoF Assay for Basic fibroblast growth factor (bFGF) Biomarker Activity (AID 2284246)). Details: primary human lung fibroblasts.
Procedure: BSK_MyoF is a cell-based, multiplexed-readout assay that uses lung fibroblasts, a human […] primary cell, with measurements taken at 24 hours after chemical dosing in a microplate: 96-well plate.BSK_MyoF_bFGF is an assay component measured in the BSK_MyoF assay. It measures bFGF antibody related to regulation of gene expression using ELISA technology.Data from the assay component BSK_MyoF_bFGF was analyzed at the endpoint, BSK_MyoF_bFGF, in the positive analysis fitting direction relative to DMSO as the negative control and baseline of activity. Using a type of binding reporter, gain or loss-of-signal activity can be used to understand protein changes. To generalize the intended target to other relatable targets, this assay endpoint is annotated to the 'growth factor' intended target family, where the subfamily is 'basic fibroblast growth factor '.
The levels of cell surface (or secreted, indicated by the prefix "s") biomarker endpoints were measured by ELISA. Overt cytotoxicity to cells in confluent adherent cultures (all systems other than the BT system) was assessed by measuring total protein levels using sulforhodamine B (SRB) staining in parallel cultures at the time of biomarker measurements, indicated as SRB endpoints. For proliferation assays for adherent cell types, individual cell types are cultured at sub-confluence and relative cell numbers quantified by SRB staining at time points optimized for each system (48 h: 3C and CASM3C systems; 72 h: BT and HDF3CGF systems; 96 h: SAg system). SRB was performed by staining cells with 0.1% SRB after fixation with 10% TCA and reading wells at 560 nm.Viability and proliferation of PBMC (T cells) was quantified by Alamar Blue reduction for the SAg and BT systems. For PBMC viability (referred to as PBMC Cytotoxicity within the assay endpoint names), cells were plated (75,000/well in a 96-well plate) and then chemical samples added for 1 h before addition of activators, SEB and TSST-1 (20 ng/mL final concentration each). Cells were incubated for 90 h. Then, Alamar Blue (20 uL/well) (Invitrogen, Cat DAL1100) was added for 6 h, and the plates were read with a fluorescence microplate reader at 546/580 nm (excitation/emission). For PBMC proliferation, cells were plated and activated as above but incubated for only 16 h prior to addition of Alamar Blue. Plates were read after 6 h.

| SMILES | outcome |
| --- | --- |
| FC(F)(F)C(F)(F)C(F)(F)C(F)(F)C(F)(F)C(F)(F)I | inactive |
| S=P(N1CC1)(N1CC1)N1CC1 | inactive |
| C[Si](C)(C)C(F)(F)C(F)(F)C(F)(F)F | inactive |
| NCC(F)(F)C(F)(F)C(F)(F)C(F)(F)F | inactive |
| FC(F)=C(F)C(F)(F)C(F)(F)C(F)(F)C(F)(F)C(F)(F)C(F)(F)F | inactive |
| O=C(Cl)C(F)(F)C(F)(F)C(F)(F)C(=O)Cl | inactive |
| OCCC(F)(F)C(F)(F)C(F)(F)C(F)(F)F | inactive |
| FC(F)(F)COC(OCC(F)(F)F)OCC(F)(F)F | inactive |
| FC(F)C(F)(F)COCC1CO1 (stereo not drawn) | inactive |
| OCc1c[nH]c2ccccc12 | inactive |
| O=S(=O)(O)CCC(F)(F)C(F)(F)C(F)(F)C(F)(F)C(F)(F)C(F)(F)F | inactive |
| OC(O)(C(F)C(O)(O)C(F)(F)F)C(F)(F)F | inactive |
| Cc1cccc(O)c1C | inactive |
